About 83,000 compounds went through this panel and 20% of them were active in at least one assay; those are over-represented in the sample as a whole.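 Results are percent growth after 48 hours of single-concentration exposure. 100 means growth as in untreated cells, lower positive values show inhibition; negative values down to -100 show cell death.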 Active and inactive are the calls of the source. Rule for the calls: active = growth percent below 10; inactive = the rest.
The compounds below were run on HCT-116 colon (assay: NCI-60 one-dose screen, 48 h (100 = growth as untreated, 0 = no growth, -100 = all killed)). Details: 10 µM unless noted.
In the case of `Cc1ccc(-c2cc3c(cc2O)C2CCCCC2(N2CCOCC2)O3)cc1` (configuration not stated), the growth is reported as 97.3% (inactive).
For `N#Cc1c(N2CCNCC2)nc2sc3cc(Cl)c(Cl)cc3n2c1=N`, the growth was 97.1% (inactive).
For `Cc1c(O)cc(-c2cnc(N/N=C\c3ccc(Cl)cc3)s2)c(O)c1C`, the growth was 94.6% (inactive).
`COc1ccc(-c2cc(-c3cc(OC)ccc3OC)nc(SCC(=O)c3ccccc3)c2C#N)cc1` was tested, and the growth was 88.5% (inactive).
`COCCc1ccc(OCC(O)CNC(C)C)cc1` (configuration not stated) was tested, and the growth was 101% (inactive).
For `CC/C=C\CCC/C=C1/C(=O)C=C[C@@H]1C/C=C\CCCC(=O)O`, the growth was -30.2% (active).
In the case of `COc1cccc(C(=O)NCCCNc2cc(-c3cn(-c4ccccc4)nc3-c3cccc(OC)c3)ccn2)c1`, the growth is reported as 30.5% (inactive).
With `Cc1cc(C(=O)c2ccccc2)c(C)c2c1[nH]c1ccc(Cl)cc12` the growth was 5.1% (active).
For `Cc1ccc(C(=O)COc2cccc(/C=C3\Oc4ccccc4C3=O)c2)cc1`, the growth was 94.2% (inactive).
In the case of `COc1cccc(-c2nn(-c3ccccc3)cc2-c2ccnc(NCCNC(=O)Nc3cccc(C(F)(F)F)c3)c2)c1`, the growth is reported as 10.5% (inactive).
`COc1ccc(/C=N/C2=C(C#N)C(c3ccc(OC)cc3)c3ccc4ccccc4c3O2)cc1` (configuration not stated) was tested, and the growth was 71.7% (inactive).
For `N#CC1=C(NC=O)Oc2c(ccc3ccccc23)C1c1ccccc1` (configuration not stated), the growth was 21.1% (inactive).
In the case of `CCCCc1ccc(Nc2ccc(Nc3ccc(CCCC)cc3S(=O)(=O)O)c3c2C(=O)c2ccccc2C3=O)c(S(=O)(=O)O)c1`, the growth is reported as 106% (inactive).

The compounds below were run on HCC-2998 colon in the same assay as above. Details: 10 µM unless noted.
For `COc1cc(CCC[P+](c2ccccc2)(c2ccccc2)c2ccccc2)cc2c1OCO2`, the growth was 24.3% (inactive).
In the case of `Cc1cc(Cl)nc(NCc2cc(Nc3ccnc4cc(Cl)ccc34)ccc2F)n1`, the growth is reported as 73.1% (inactive).
In the case of `COc1ccc(C2c3ccc4ccccc4c3Oc3nc(C)[nH]c(=O)c32)cc1` (configuration not stated), the growth is reported as 103% (inactive).
With `O=C1OC(c2nc3ccccc3s2)=C/C1=C\c1ccc(O)cc1` the growth was 108% (inactive).
In the case of `Cc1ccc(NS(=O)(=O)c2ccc3c(c2)C2OCCC2C(c2ccc(C(=O)C(C)C)cc2)N3)cc1C` (configuration not stated), the growth is reported as 62.2% (inactive).
`CC1SC(c2ccc(OCc3ccccc3)cc2)N(NC(=O)C(O)(c2ccccc2)c2ccccc2)C1=O` (configuration not stated) was tested, and the growth was 79.9% (inactive).
`S=C(Cc1ccc2c(c1)CCCC2)N1CCOCC1` was tested, and the growth was 98% (inactive).
With `CC1=CN2C(=O)C3C4=C(CCCC4)SC3N=C2CN1c1c(C)cccc1C` (configuration not stated) the growth was 97.3% (inactive).
For `CC(=O)n1c(-c2ccc(Cl)cc2)nc2c(c1=O)C(c1ccc(Cl)cc1)c1sc3c(Cl)cccc3c1O2` (configuration not stated), the growth was -45.4% (active).
`O=C(N=c1oc2ccccc2cc1-c1cc2ccccc2[nH]1)c1ccc(Cl)cc1` was tested, and the growth was 81.9% (inactive).
For `Cn1ccc2c(c1=O)C(=O)c1nccc3c1c-2nc1ccccc13`, the growth was -96.2% (active).
`COc1ccccc1CNCCCN1C(=O)c2ccc3c4c(ccc(c24)C1=O)C(=O)N(CCCNCCCCN)C3=O` was tested, and the growth was -71.8% (active).
With `C=C1C(=O)O[C@H]2[C@H]1CC/C(COC(=O)C(=O)c1cn(C)c3ccc(OC)cc13)=C\CC[C@@]1(C)O[C@@H]21` the growth was -65.3% (active).
For `O=C(NCCCNc1cc(-c2cn(-c3ccccc3)nc2-c2cccc(O)c2)ccn1)c1cccc(O)c1`, the growth was 64.8% (inactive).
For `Cc1c(C(=O)OC(=NC2CCCCC2)NC2CCCCC2)sc2c1c(=O)nc1c(C#N)n[nH]n12`, the growth was 100% (inactive).
For `COc1cc(N=Nc2ccc(N)cc2)c(OC)cc1N=Nc1ccccc1.[Cl][Zn][Cl]`, the growth was 98.9% (inactive).
`COc1cc(C2CC(c3cc(OC)c(OCCCOc4ccc(-n5c(/C=C/c6ccccc6)nc6ccccc6c5=O)cc4)c(OC)c3)=NO2)cc(OC)c1OC` (configuration not stated) was tested, and the growth was 105% (inactive).
In the case of `COc1cc(/C=N/NC(=O)Cn2c(C(C)C)nc3ccccc32)ccc1O`, the growth is reported as 103% (inactive).
With `CC(C)(C)n1cc(-c2ccnc(NCCCNS(=O)(=O)c3ccccc3)c2)c(-c2ccccc2)n1` the growth was 78.1% (inactive).
For `COc1ccc(S(=O)(=O)NCCNc2nccc(-c3c(-c4cccc(F)c4)nc4sccn34)n2)cc1`, the growth was 52.9% (inactive).
In the case of `CCOC(=O)c1c(-c2ccc(Cl)cc2)c(C#N)c(=O)n(-c2ccccc2CC)c1N`, the growth is reported as 66.4% (inactive).
In the case of `O=C(COc1ccc(/C=C2\Oc3ccccc3C2=O)cc1)c1ccc(Cl)cc1`, the growth is reported as 97.4% (inactive).
In the case of `Cc1ccc2nc3ccccc3c(NCc3ccccc3)c2c1`, the growth is reported as -21.4% (active).
`O=c1[nH]nc(-c2ccccc2)c2c(-c3ccccc3)onc12` was tested, and the growth was 35.1% (inactive).

Reference: PubChem BioAssay (NCI)
